This is an account of results in PubChem BioAssay (NCATS).

The target in test [1] is Bile acid receptor (Homo sapiens) (UniProt Q96RI1). The experiment in a line: qHTS assay for small molecule antagonists of farnesoid X receptor signaling (AID 588526). Also: % is scaled to controls: 0 for no effect and ±100 for the full control effect. The gist of the method: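 Beta-lactamase reporter antagonist mode: HEK293T FXR-UAS-bla cells, titrated compound, CDCA stimulation, 16 h 37 C, CCF4 dye 2 h RT. Data normalized to CDCA 50 uM and DMSO; Hill-fit IC50.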
Bile acid receptor (Homo sapiens), sequence (Q96RI1 whole entry, looked up): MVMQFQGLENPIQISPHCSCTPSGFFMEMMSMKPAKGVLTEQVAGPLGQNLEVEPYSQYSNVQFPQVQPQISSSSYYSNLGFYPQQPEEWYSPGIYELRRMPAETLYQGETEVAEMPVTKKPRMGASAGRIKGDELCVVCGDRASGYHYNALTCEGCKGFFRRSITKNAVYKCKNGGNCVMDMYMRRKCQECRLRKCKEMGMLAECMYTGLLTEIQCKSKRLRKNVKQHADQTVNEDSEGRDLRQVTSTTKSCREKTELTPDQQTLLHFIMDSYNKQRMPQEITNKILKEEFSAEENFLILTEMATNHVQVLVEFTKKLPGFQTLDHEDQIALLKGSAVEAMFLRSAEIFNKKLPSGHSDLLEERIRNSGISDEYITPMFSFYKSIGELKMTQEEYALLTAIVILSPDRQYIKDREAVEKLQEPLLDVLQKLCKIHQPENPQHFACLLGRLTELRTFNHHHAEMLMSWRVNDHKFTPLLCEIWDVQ
(In general: Quantitative high-throughput screening tests each substance at several concentrations.)

Test [2] shares this target. Put plainly: qHTS assay for small molecule agonists of farnesoid X receptor signaling (AID 588527).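 Also: series mostly up to about 77 µM; 0% = vehicle basal and 100% = reference agonist.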 Conditions: HEK293T FXR-UAS-bla, beta-lactamase ratio, 16 h; activation: stronger effect = higher value. The gist of the method:
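Quantitative HTS used FXR-UAS-bla HEK293T cells with 16 h compound incubation at 37 C. EC50 values came from concentration-response curves normalized to chenodeoxycholic acid.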

The target in test [3] is Glucocorticoid receptor (Homo sapiens) (UniProt P04150). The experiment in a line: qHTS assay for small molecule agonists of glucocorticoid receptor signaling (AID 588532; active = well fitted curve in the direction sought with a large enough effect in the signal ratio, with a control signal flat; the % refers to the signal ratio;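 also: 100% = dexamethasone at 0.1 µM and 0% = DMSO only wells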). Conditions: HeLa MMTV-bla, beta-lactamase ratio, agonist, 18 h; activation: stronger effect = higher value, percent of dexamethasone control, DMSO zero. The gist of the method:
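Using MMTV-bla HeLa cells in medium with 1% stripped FBS and 25 mM HEPES, compounds were titrated and incubated overnight-length (18 h). Beta-lactamase cleavage of CCF4 was quantified by dual-emission fluorescence.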

The target in test [4] is Peroxisome proliferator-activated receptor delta (Homo sapiens) (UniProt Q03181). Put plainly: qHTS assay for small molecule agonists of peroxisome proliferator-activated receptor delta signaling (AID 588534).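 Also: 0% = DMSO basal wells and 100% = positive control agonist at 10 µM.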 In short, it runs like this:
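Cell-based beta-lactamase reporter assay run in agonist mode: cells seeded and incubated 5 hrs at 37 C, compounds added and incubated 18 hrs at 37 C. CCF4 dye fluorescence read after 2 hrs at RT; EC50 and efficacy from Hill fits.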

A short description of test [5]: qHTS assay for small molecule antagonists of peroxisome proliferator-activated receptor delta signaling (AID 588535).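 Also: cells co-treated with a PPAR-delta agonist as stimulator during compound exposure.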 The following applies: HEK293T PPARd-UAS-bla, beta-lactamase FRET ratio, 18 h; 460 nm channel. In short, it runs like this: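 Cell-based beta-lactamase assay in antagonist mode: 4000 HEK293T PPAR-delta-UAS-bla cells per well, 5 hr preincubation then 18 hr compound incubation at 37 C. IC50 obtained by Hill equation fitting.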

The target in test [6] is Vitamin D3 receptor (Homo sapiens) (UniProt P11473). Put plainly: qHTS assay for small molecule agonists of vitamin D receptor signaling (AID 588543).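 Also: 0% = DMSO basal and 100% = reference agonist control.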 The gist of the method: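 qHTS in agonist mode: compound titrations stimulate a VDR-driven β-lactamase reporter in HEK293T cells over 16 h at 37 °C. Response normalized to 50 nM 1α,25-dihydroxyvitamin D3 = 100%, DMSO = 0%; Hill fitting gives EC50 and maximal response.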
Vitamin D3 receptor (Homo sapiens), sequence (P11473 whole entry, looked up): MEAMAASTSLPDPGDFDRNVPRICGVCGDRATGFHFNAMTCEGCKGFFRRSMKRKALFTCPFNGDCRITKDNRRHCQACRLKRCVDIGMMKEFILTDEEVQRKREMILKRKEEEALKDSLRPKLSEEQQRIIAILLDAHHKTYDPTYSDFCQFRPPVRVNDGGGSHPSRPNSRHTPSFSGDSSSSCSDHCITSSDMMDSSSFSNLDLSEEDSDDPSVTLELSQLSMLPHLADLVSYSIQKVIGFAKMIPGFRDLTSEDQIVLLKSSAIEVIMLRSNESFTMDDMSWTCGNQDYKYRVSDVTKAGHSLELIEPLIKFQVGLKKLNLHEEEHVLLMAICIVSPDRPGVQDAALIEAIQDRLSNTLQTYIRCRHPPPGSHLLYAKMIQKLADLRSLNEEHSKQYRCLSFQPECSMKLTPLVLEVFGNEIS

Test [7] deals with Retinoic acid receptor RXR-alpha (Homo sapiens) (UniProt P19793). The experiment in a line: qHTS assay for small molecule agonists of retinoid X receptor alpha signaling (AID 588544). Also: potency is read from the fitted curve at half-maximal effect.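 As to activation: 0% = DMSO basal wells and 100% = reference agonist.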
Retinoic acid receptor RXR-alpha (Homo sapiens), sequence (P19793 whole entry, looked up): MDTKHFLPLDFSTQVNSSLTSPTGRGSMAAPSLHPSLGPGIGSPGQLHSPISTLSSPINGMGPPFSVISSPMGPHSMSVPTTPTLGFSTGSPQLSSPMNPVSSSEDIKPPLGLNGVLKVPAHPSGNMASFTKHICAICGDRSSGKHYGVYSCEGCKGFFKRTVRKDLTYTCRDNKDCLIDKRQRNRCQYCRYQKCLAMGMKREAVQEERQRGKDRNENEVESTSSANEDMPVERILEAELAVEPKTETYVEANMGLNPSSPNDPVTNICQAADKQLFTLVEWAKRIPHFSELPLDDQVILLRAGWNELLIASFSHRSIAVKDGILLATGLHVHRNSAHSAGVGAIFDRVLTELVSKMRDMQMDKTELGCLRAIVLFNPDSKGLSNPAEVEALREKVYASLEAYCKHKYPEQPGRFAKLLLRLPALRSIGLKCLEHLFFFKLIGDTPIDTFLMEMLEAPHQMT
Test [8] addresses Thyroid hormone receptor beta (Homo sapiens) (UniProt P10828). Put plainly: qHTS assay for small molecule agonists of thyroid hormone receptor beta signaling (AID 588545). In short, it runs like this: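 Agonist activity was read as beta-lactamase CCF4 fluorescence (405 ex, 460/530 em), scaled between DMSO (0%) and 10 nM T3 (100%), then Hill-fitted for EC50 and efficacy. HEK 293 TR-UAS-bla cells in 2% charcoal/dextran FBS medium were exposed 18 h at 37 C.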

A short description of test [9]: qHTS assay for small molecule antagonists of retinoid X receptor alpha signaling (AID 588546; active = well fitted inhibition curve with a large enough effect in the signal ratio, with a control signal flat, not every such curve was filed as active; the % refers to the signal ratio; also: potency is read from the fitted curve at half-maximal effect). Conditions: HEK293T RXRa-UAS-bla, beta-lactamase ratio, antagonist mode; measured here: W530 green channel, cytotoxicity proxy. The gist of the method: (§1)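 Beta-lactamase reporter inhibition, read as CCF4 fluorescence ratio (ex 405, em 460/530 nm) after 2 h at RT. HEK293T UAS-bla cells, 2500/well, were stimulated with 9-cis-RA at 500 or 100 nM final alongside test compound for 18 h at 37 C.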

Test [10] in a line: qHTS assay for small molecule activators of the p53 signaling pathway (AID 651743; active = well fitted activation curve with a large enough effect in the signal ratio, not every such curve was filed as active; the % refers to the signal ratio; also: series mostly up to about 92 µM; % of control where 0% means no effect). Conditions: HCT-116 p53RE-bla, beta-lactamase FRET ratio, 16 h; activation: stronger effect = higher value. In short, it runs like this: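 Screen for p53 pathway agonists uses stably transfected p53RE-bla HCT-116 cells, 4,000 per well, treated 16 h at 37 C with compounds in DMSO.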
Test [11] can be described thus: qHTS assay for small molecule activators of the nuclear factor-kappa B (NF-kB) signaling pathway (AID 651749; active = well fitted activation curve with a large enough effect in the signal ratio; the % refers to the signal ratio; also: series mostly up to about 77 µM; % of control where 0% means no effect). The following applies: NF-kB-bla ME-180 cells, beta-lactamase FRET ratio, 16 h; activation: stronger effect = higher value. The gist of the method:
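Stably transfected ME-180 line; NF-kB response element upstream of beta-lactamase. Treatment: compound or DMSO, 16 hr. Detection: fluorescent FRET substrate.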

Test [12] in a line: qHTS assay for environmental chemicals that activate the Aryl hydrocarbon Receptor (AhR) signaling pathway (AID 651777; active = well fitted curve in the direction sought with a large enough effect; an effect the other way counts as inactive or inconclusive; also: nearly all actives have a fitted effect of over 15% in size; also: potency is read from the fitted curve at half-maximal effect; as to activation: % of control where 0% means no effect). The following applies: 1A2-DRE human hepatoma cells, luciferase, 24 h; activation: stronger effect = higher value. In short, it runs like this:
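Luminescence (One-Glo, 30 min, room temperature) reports AhR-driven luciferase in stably transfected human hepatoma cells bearing DRE and CYP1A2 promoter. Cells (1,200/well) were treated with compound for 24 hr at 37 C in qHTS format.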

The target in test [13] is Peroxisome proliferator-activated receptor alpha (Homo sapiens) (UniProt Q07869). The experiment in a line: qHTS assay for small molecule agonists of the peroxisome proliferator-activated receptor alpha (PPARalpha) signaling pathway (AID 651778; active = well fitted curve in the direction sought with a large enough effect; an effect the other way counts as inactive or inconclusive; also: potency is read from the fitted curve at half-maximal effect; as to max response: % of control where 0% means no effect). Conditions: PathHunter PPARalpha complementation, chemiluminescence, 6 h; max response: stronger effect = higher value. The gist of the method: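 Chemiluminescence from complemented enzyme reported PPARalpha activation in cells after 6 hr of compound treatment at 37 C. The detection reagent was incubated for 60 min at room temperature, and compounds were scored as agonists.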
Peroxisome proliferator-activated receptor alpha (Homo sapiens), sequence (Q07869 whole entry, looked up): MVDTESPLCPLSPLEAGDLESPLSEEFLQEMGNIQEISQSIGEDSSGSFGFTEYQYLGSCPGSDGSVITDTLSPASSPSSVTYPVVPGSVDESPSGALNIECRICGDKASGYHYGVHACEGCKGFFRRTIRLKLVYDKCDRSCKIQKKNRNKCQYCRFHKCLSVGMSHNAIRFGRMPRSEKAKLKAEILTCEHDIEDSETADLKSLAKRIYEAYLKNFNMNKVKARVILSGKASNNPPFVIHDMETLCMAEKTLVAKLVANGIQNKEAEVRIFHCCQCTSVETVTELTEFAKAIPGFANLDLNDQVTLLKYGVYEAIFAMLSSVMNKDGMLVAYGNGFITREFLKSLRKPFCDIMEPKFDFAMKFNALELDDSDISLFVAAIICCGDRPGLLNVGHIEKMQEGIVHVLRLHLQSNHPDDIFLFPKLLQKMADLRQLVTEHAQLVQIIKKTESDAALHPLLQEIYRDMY

A short description of test [14]: qHTS assay for small molecule agonists of the antioxidant response element (ARE) signaling pathway measured by Nrf2-dependant transcriptional activity (AID 720636; active = well fitted curve in the direction sought with a large enough effect in the repeat runs; an effect the other way counts as inactive or inconclusive; also: potency is read from the fitted curve at half-maximal effect; as to activation: % of control where 0% means no effect). In short, it runs like this: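 Nrf2-dependent transcription read as ONE-Glo luciferase signal from ARE-luc HepG2 reporter cells after 16 hr compound treatment at 37 C, 5% CO2, in assay medium with 1% dialyzed FBS.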

A short description of test [15]: qHTS assay for small molecule agonists of the antioxidant response element (ARE) signaling pathway measured by Nrf2-dependant transcriptional activity - cell viability counter screen (AID 720653; active = well fitted curve in the direction sought with a large enough effect in the repeat runs; an effect the other way counts as inactive or inconclusive; also: % is scaled to controls: 0 for no effect and ±100 for the full control effect). Conditions: ARE-bla HepG2 viability, CellTiter-Glo ATP luminescence, 16 h; max response: stronger effect = lower value. In short, it runs like this: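 Cytotoxicity counter screen: intracellular ATP quantified by CellTiter-Glo luminescence in the same ARE-bla HepG2 plates, after 16 h compound exposure and a 2 h beta-lactamase substrate step.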

Test [16] in a line: qHTS assay for cell viability of HEK293 cells (AID 743288; active = well fitted curve in the direction sought with a large enough effect; an effect the other way counts as inactive or inconclusive; also: nearly all actives have a fitted effect of over 50% in size; also: potency is read from the fitted curve at half-maximal effect). Conditions: ATP luminescence (CellTiter-Glo), 18 h; max response: stronger effect = lower value. The gist of the method: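 The Tox21 protocol used parental HEK293 cells treated for 18 h at 37 C with compounds delivered by pintool; ATP-coupled luminescence after 30 min at room temperature gave viability.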
The nature of test [17]: qHTS assay for cell viability of the p53RE-bla HCT-116 cell line (AID 743292; active = well fitted curve in the direction sought with a large enough effect; an effect the other way counts as inactive or inconclusive; also: % is scaled to controls: 0 for no effect and ±100 for the full control effect; nearly all actives have a fitted effect of over 55% in size). The gist of the method: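 ATP-based luminescent viability (CellTiter-Glo, 30 min RT) after 16 h compound treatment at 37 C of p53RE-bla HCT-116 cells, seeded at 4,000 cells/well and rested 5 h before dosing.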
In test [18] the target is Vitamin D3 receptor (Homo sapiens) (UniProt P11473). Put plainly: qHTS assay for small molecule antagonists of vitamin D receptor signaling (AID 588541).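 Also: receptor activated by calcitriol during compound treatment; series mostly up to about 77 µM; % is scaled to controls: 0 for no effect and ±100 for the full control effect.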 In short, it runs like this: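 Antagonist-mode beta-lactamase reporter assay: HEK293T VDR-UAS-bla cells were exposed to titrated compound alongside 1-alpha,25-dihydroxyvitamin D3 at 3 nM final for 16 h. Values were normalized to the 50 nM agonist control and DMSO basal, with IC50 and efficacy from Hill equation fits.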

In test [19] the target is Retinoic acid receptor RXR-alpha (Homo sapiens) (UniProt P19793). Put plainly: qHTS assay for small molecule antagonists of retinoid X receptor alpha signaling (AID 588546). Also: potency is read from the fitted curve at half-maximal effect. The following applies: HEK293T RXRa-UAS-bla, beta-lactamase ratio, antagonist mode. The gist of the method:
as §1

For test [20], the target named is Thyroid hormone receptor beta (Homo sapiens) (UniProt P10828). Put plainly: qHTS assay for small molecule antagonists of thyroid hormone receptor beta signaling (AID 588547; active = well fitted inhibition curve with a large enough effect in the signal ratio, with a control signal flat, not every such curve was filed as active; the % refers to the signal ratio;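 also: cells stimulated with 0.4 nM T3 agonist during compound exposure; series mostly up to about 77 µM; % is scaled to controls: 0 for no effect and ±100 for the full control effect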). Conditions: TR-UAS-bla HEK293, beta-lactamase ratio, antagonist mode, 18 h. The gist of the method:
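Inhibition of T3-driven (0.4nM final) beta-lactamase reporter activity was measured over 0.59 nM to 92 uM compound after 18 h at 37 C. The cells were GripTite HEK293 TR-UAS-bla in charcoal/dextran-stripped serum, with CCF4 ratio read-out and IC50 from Hill fits.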

Records with an inconclusive call do not appear. Activity calls are given as the source filed them. Unless noted, calls follow the shape of the full dose curve.

Peroxisome proliferator-activated receptor delta (Homo sapiens), sequence (Q03181 whole entry, looked up): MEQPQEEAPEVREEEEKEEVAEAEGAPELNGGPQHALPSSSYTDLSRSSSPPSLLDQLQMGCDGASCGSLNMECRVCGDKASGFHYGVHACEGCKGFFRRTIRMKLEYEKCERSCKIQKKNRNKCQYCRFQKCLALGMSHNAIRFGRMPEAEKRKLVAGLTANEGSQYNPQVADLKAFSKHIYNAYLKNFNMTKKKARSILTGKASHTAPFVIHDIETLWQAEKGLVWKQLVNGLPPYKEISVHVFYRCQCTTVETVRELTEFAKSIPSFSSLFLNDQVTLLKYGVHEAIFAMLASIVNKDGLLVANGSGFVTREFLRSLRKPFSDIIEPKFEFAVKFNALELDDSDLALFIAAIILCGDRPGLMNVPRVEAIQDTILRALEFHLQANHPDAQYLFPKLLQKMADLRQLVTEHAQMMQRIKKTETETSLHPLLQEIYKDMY
Glucocorticoid receptor (Homo sapiens), sequence (P04150 whole entry, looked up): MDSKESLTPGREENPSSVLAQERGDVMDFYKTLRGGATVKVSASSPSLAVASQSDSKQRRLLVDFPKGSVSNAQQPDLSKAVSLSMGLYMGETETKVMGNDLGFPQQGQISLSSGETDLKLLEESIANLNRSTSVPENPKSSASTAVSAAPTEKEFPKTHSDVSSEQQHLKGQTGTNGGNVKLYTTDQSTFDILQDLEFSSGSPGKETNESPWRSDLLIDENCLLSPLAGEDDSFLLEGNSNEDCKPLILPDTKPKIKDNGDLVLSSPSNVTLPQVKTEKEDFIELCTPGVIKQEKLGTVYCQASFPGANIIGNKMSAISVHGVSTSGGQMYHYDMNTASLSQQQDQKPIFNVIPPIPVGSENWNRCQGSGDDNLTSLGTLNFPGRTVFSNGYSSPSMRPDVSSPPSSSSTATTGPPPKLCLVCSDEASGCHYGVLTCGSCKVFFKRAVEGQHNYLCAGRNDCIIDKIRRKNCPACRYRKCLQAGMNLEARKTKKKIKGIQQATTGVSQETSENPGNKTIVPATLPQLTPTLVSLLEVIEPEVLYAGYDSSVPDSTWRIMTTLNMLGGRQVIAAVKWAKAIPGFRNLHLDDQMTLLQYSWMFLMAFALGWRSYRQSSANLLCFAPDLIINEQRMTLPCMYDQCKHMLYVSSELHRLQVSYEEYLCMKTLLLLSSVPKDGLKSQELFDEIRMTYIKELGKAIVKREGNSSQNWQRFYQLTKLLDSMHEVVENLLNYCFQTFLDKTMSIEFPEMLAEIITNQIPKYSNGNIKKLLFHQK
Thyroid hormone receptor beta (Homo sapiens), sequence (P10828 whole entry, looked up): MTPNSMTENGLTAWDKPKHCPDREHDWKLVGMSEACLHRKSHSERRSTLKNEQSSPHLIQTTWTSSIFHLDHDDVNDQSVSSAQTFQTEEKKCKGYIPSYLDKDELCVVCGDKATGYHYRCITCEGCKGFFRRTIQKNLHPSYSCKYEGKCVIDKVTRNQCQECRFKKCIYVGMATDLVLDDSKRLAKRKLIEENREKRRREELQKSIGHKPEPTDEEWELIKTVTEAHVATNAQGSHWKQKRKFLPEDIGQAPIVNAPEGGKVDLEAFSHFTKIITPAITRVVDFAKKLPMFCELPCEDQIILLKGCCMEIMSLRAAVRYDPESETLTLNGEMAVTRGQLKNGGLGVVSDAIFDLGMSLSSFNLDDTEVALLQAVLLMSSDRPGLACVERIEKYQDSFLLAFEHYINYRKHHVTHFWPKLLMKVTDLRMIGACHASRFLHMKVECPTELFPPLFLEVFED

In the case of `O=C1C=CC(=O)c2ccccc21`, the Potency entry in test [1], in test [7], in test [8], in [14] and in test [17] was “inactive” in each case. For the same molecule, the activation in test [2] is -2.25% (inactive); in [3], 0.432% (inactive); in [10], -3.99% (inactive); in test [11], -1.33% (inactive). Further, the result in test [4] and in test [6] was inactive. The max response in test [5] was -18.7%; in test [9] it was -1.96%; in test [13], -1.22% (inactive); in test [15] it was -8.11% (inactive); in test [16], -3.96% (inactive). For the same molecule, in test [12], the Potency was 15.8 µM (active).
On to `C[C@H]1[C@H](c2ccc(Cl)cc2)SC(=O)N1C(=O)NC1CCCCC1`, for which the results for the activation in [3], in [10] and in [12] were -1.81% (inactive), 4.32% (inactive) and 6.81% (inactive), respectively. The Potency result in [18], in [8], in [14] and in test [17] was “inactive” in each case. Further, the outcome in [6] was inactive. Also, the max response in test [13] is -4.71% (inactive); in test [15], -8.81% (inactive); in test [16], -26% (inactive).
`CCCCOCCOC(C)=O`: the Potency result in test [1], in [18], in test [7], in [8] and in test [14] was “inactive” throughout. Also, the activation is 1.59% (inactive) in [2], -12.9% (inactive) in test [3], 0.23% (inactive) in test [10] and 0.977% (inactive) in test [12]. The result in [4] and in [6] was inactive. Besides, the max response was -10.5% in test [5]; -13.5% in test [9]; -8.99% (inactive) in test [19]; 0.401% (inactive) in test [13]; -5.86% (inactive) in test [15]; -2.95% (inactive) in test [16]. Moreover, the activity change % (negative = inhibition) in [20] is -3.6% (inactive).
Take `C=CC(=O)OCC(CC)(COC(=O)C=C)COC(=O)C=C`: the results for the activation in test [3], in test [11] and in [12] were -13.7% (inactive), 0.162% (inactive) and 9.7% (inactive), respectively. Further, the result in test [4] and in test [6] was inactive. For the same molecule, the max response was 23.9% in test [9], -1.24% (inactive) in test [13] and -3.3% (inactive) in test [15]. Also, the Potency is 44.7 µM (active) in [19], 61.1 µM (active) in test [14] and 50.1 µM (active) in [16]. In addition, the Potency result in [17] is “inactive”.
Regarding `CCC(C)(NC(=O)c1cc(Cl)c(C)c(Cl)c1)C(=O)CCl` (stereo not drawn), the Potency entry in [1], in test [8] and in [17] was “inactive” each time. For the same molecule, the activation in test [2] is -3.52% (inactive); in test [3] it was -7.44% (inactive); in test [10], 14.9% (inactive); in [11], -0.168% (inactive); in test [12] it was 1.89% (inactive). In test [4], the call was inactive. The max response in test [5] is 31.6%; in test [13], 0.829% (inactive); in test [15], 0.353% (inactive); in test [16] it was -19.8% (inactive).
For `N#Cc1cc(Br)c(O)c(Br)c1`, the Potency entry in test [1], in [8], in test [14] and in test [17] was “inactive” in each case. The activation in test [2] is 1.36% (inactive); in test [3], 4.63% (inactive); in test [10], 5.1% (inactive); in test [11], -2.3% (inactive); in test [12], 1.12% (inactive). In test [4], the molecule was classed as inactive. In addition, the Potency was 15.8 µM (active) in test [7] and 25.1 µM (active) in test [13]. The max response in [9] was -9.47%; in [19], 1.7% (inactive); in [15], -28.2% (inactive); in test [16] it was -7.19% (inactive). Further, the activity change % (negative = inhibition) in [20] was 6.22% (inactive).
